Reference: PubChem BioAssay AID493008 (The Scripps Research Institute Molecular Screening Center, 2010)
About 800 (0.24%) of roughly 340,000 compounds were called active.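 The calls were made as follows: active = activation above the mean over all tested compounds plus 3 SD (cut at about 30% in these data); inactive = the rest.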 This excerpt belongs to a sample that is enriched for actives.

target: Troponin I, cardiac muscle (Homo sapiens) + Troponin T, cardiac muscle (Homo sapiens) + Troponin C, slow skeletal and cardiac muscles (Homo sapiens) (UniProt P19429+P45379+P63316); test: cardiac RTF calcium sensitivity activators, primary screen, biochemical, IANBD-TnC fluorescence, EC20 calcium (AID 493008); settings: IANBD-labeled TnC RTF fluorescence at EC20 calcium; at 7.2 µM; active compounds read high; 0% EC20 calcium, 100% full calcium;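 also: rise in fluorescence read as greater calcium sensitivity of cardiac thin filaments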

Row | Structure (SMILES) | activation
1 | O=C(c1c(Cl)nc2sccn12)N1CCCc2ccccc21 | -2.79% (inactive)
2 | CN(C)c1ccc(/C=C2\NC(=S)N(Cc3ccccc3)C2=O)cc1 | 66% (active)
3 | Cn1cccc1C(=O)N1CCc2ccccc2C1 | 1.33% (inactive)
4 | COc1ccc(NC(C(=O)Nc2cccc(C(C)=O)c2)c2ccccc2)cc1 (stereo not given) | 2.77% (inactive)
5 | Cc1ncoc1C(=O)NCCC(c1ccccc1)c1ccccc1 | 1.32% (inactive)
6 | O=C(NNC1CC(=O)N(c2cccc(Cl)c2)C1=O)c1cccnc1 (stereo not given) | 3.38% (inactive)
7 | O=C(CCC(=O)N1CCCC1)Nc1ccc([N+](=O)[O-])cc1 | -1.36% (inactive)
8 | COc1cc(C(=O)N2C(=O)c3cccc(N)c3C2=O)cc(OC)c1OC | -5.72% (inactive)
9 | Cc1cc(-c2n[nH]c(=S)n2/N=C/C(Br)=C/c2ccccc2)n[nH]1 | 0.67% (inactive)
10 | S=C(Nc1ccccc1)Nc1ccc2ccccc2c1 | -10.4% (inactive)
11 | COc1ncnc2c1N=C1CC(C)(C)CC(N)=C1S2 | 30.1% (active)
12 | COC(=O)Cc1c(-c2[nH]c3ccccc3c2CC(=O)OC)[nH]c2ccccc12 | 0.63% (inactive)
13 | COc1ccc(OC)c(S(=O)(=O)Nc2cccc(-c3ccc4nncn4n3)c2)c1 | -5.2% (inactive)
14 | Cc1ccc(-c2nn(-c3ccccc3)cc2/C=C2\SC(=S)N(CCCCCC(=O)O)C2=O)o1 | 48.1% (active)
15 | Nc1ncnc2c1ncn2[C@@H]1O[C@H](CNS(=O)(=O)c2ccc(-c3ccno3)s2)[C@@H](O)[C@H]1O | -2.32% (inactive)
16 | Oc1[nH]c2ccccc2c1N=Nc1c(F)c(F)c(F)c(F)c1F | 3.02% (inactive)
17 | Cc1ccc(C(=O)N/C(=C/c2ccco2)C(=O)NCCc2c[nH]c3ccccc23)cc1C | -3.2% (inactive)
18 | O=C(CCS(=O)(=O)Cc1ccccc1F)NCCCN1CCCCC1 | 5.59% (inactive)
19 | COc1ccc(CNCCCNCc2ccc(OC)c(OC)c2)cc1OC | 0.94% (inactive)
20 | O=C(NC(=S)N1CCc2ccccc21)c1ccco1 | -3.2% (inactive)
21 | Cc1cccc(N(C(=O)Cc2cccs2)C(C(=O)NC2CCCC2)c2ccsc2)c1 (stereo not given) | 2.2% (inactive)
22 | COc1ccc(C2C(C#N)=C(N)Oc3cc(N)ccc32)cc1OC (stereo not given) | 2.36% (inactive)
23 | CCOc1ccc2oc(C(=O)N(CC)CC(=O)Nc3ccc(NC(C)=O)cc3)c(C)c2c1 | -0.31% (inactive)
24 | Cc1cc(C)c(/C=C2\C(=O)Nc3ccccc32)[nH]1 | 149% (active)
25 | CC(C)c1nnc(NC(=O)CCC(=O)N2CCN(c3cccc(Cl)c3)CC2)s1 | -4.73% (inactive)

Row | Structure (SMILES) | activation
26 | CSCC[C@H](NC(=O)NCc1cccs1)C(=O)O | 4.37% (inactive)
27 | O=C(N1CCOCC1)N1CCOCC1 | 0.83% (inactive)
28 | CCCC(C)C(=O)Nc1ccc(NC(C)=O)cc1 (stereo not given) | -2.2% (inactive)
29 | CC1(C)CC(=O)C/C(=N\NC(=O)c2cccs2)C1 | 9.93% (inactive)
30 | CCC1CCCCN1C(=O)Nc1cccc(NC(=O)N2CCCCC2CC)c1 (stereo not given) | -3.65% (inactive)
31 | O=C1c2cccc3c([N+](=O)[O-])ccc(c23)C(=O)N1CC1CCCO1 (stereo not given) | 9.63% (inactive)
32 | COCCCNC(=O)C1CCN(c2ccc(N3CCOCC3)nn2)CC1 | 1.09% (inactive)
33 | Cc1ccc(-c2noc(C3CCCN(C(=O)c4cccc(Cl)c4)C3)n2)o1 (stereo not given) | -2.07% (inactive)
34 | O=S(=O)(Cc1nnnn1-c1ccc(Br)cc1)c1ccc(F)cc1 | 1.13% (inactive)
35 | CN(C)S(=O)(=O)c1cc(NC(=O)CN2C(=O)NC3(CCCc4ccccc43)C2=O)ccc1Cl (stereo not given) | 5.19% (inactive)
36 | O=C(/C=C(O)/C=C/c1ccc(O)cc1)/C=C/c1ccc(O)cc1 | 40.2% (active)
37 | C[n+]1ccc(/C=C/c2c[nH]c3ccccc23)cc1 | 154% (active)
38 | CC1CCCN(S(=O)(=O)c2ccc(-c3ccc(=O)[nH]n3)o2)C1 (stereo not given) | 0.69% (inactive)
39 | Cc1nc(N)sc1-c1ccccc1 | -3.97% (inactive)
40 | C=CCn1c(SCC(=O)c2c(N)n(C)c(=O)n(C)c2=O)nc2sc(CC)cc2c1=O | 1.89% (inactive)
41 | CCc1ccc(CN(C)C(=O)CCc2nnc(-c3ccc(-c4ccccc4)cc3)o2)nc1 | -1.69% (inactive)
42 | CCN1CCN(c2ccc(S(=O)(=O)N3CCCCC3)cc2NC(=O)c2cccc(NC(C)=O)c2)CC1 | -0.39% (inactive)
43 | N#C/C(=C/c1ccc(N2CCCCC2)o1)C(=O)NCCc1c[nH]c2ccccc12 | 98.5% (active)
44 | O=c1ccc(S(=O)(=O)N2CCCC2)cn1Cc1nc(-c2ccccc2)no1 | -2.09% (inactive)
45 | CC(C)NC(=O)N1CCN(c2ccncc2S(=O)(=O)N2CCCCC2)CC1 | 1.09% (inactive)
46 | O=C(CCN1C(=O)[C@@H]2Cc3ccccc3CN2C1=O)NCCc1ccccc1 | -2.53% (inactive)
47 | CC1CCN(C(=O)Cn2nnnc2CN2CCOCC2)CC1 | -3.91% (inactive)
48 | CC1CCCC(C)N1C(=O)CN1CCN(c2nc(-c3ccc(F)cc3)cs2)CC1 (stereo not given) | -5.89% (inactive)
49 | COc1ccc(C2c3ccc(O)cc3Oc3ncn(CCCO)c(=N)c32)cc1OC (stereo not given) | 91.1% (active)
50 | COc1ccccc1N(CC(=O)Nc1ccc(C)cc1Cl)S(=O)(=O)c1cccs1 | -7.85% (inactive)
